Reference: ChEMBL document CHEMBL3988442, “University of Dundee, Small-Polar-MMV Screening Library” (2021)
For some of these results: Potency and affinity values are given separately.

Key:
Design in all cases: scale not given: direction of the effect not stated beside the values
[1] = target: Protein translocase subunit SecA (Escherichia coli (strain K12)) (UniProt P10408); assay: Assay to Identify E. coli SecA ATPase Inhibitors; assay type: functional; details: 30 µM
[2] = target: T1, Ubiquitin-activating enzyme e1, putative (Leishmania donovani (strain BPK282A1)) (UniProt E9BSI1); assay: Leishmania donovani Ubiquitin Activating Enzyme (LdE1); assay type: functional; details: 30 µM
T1 sequence (whole entry): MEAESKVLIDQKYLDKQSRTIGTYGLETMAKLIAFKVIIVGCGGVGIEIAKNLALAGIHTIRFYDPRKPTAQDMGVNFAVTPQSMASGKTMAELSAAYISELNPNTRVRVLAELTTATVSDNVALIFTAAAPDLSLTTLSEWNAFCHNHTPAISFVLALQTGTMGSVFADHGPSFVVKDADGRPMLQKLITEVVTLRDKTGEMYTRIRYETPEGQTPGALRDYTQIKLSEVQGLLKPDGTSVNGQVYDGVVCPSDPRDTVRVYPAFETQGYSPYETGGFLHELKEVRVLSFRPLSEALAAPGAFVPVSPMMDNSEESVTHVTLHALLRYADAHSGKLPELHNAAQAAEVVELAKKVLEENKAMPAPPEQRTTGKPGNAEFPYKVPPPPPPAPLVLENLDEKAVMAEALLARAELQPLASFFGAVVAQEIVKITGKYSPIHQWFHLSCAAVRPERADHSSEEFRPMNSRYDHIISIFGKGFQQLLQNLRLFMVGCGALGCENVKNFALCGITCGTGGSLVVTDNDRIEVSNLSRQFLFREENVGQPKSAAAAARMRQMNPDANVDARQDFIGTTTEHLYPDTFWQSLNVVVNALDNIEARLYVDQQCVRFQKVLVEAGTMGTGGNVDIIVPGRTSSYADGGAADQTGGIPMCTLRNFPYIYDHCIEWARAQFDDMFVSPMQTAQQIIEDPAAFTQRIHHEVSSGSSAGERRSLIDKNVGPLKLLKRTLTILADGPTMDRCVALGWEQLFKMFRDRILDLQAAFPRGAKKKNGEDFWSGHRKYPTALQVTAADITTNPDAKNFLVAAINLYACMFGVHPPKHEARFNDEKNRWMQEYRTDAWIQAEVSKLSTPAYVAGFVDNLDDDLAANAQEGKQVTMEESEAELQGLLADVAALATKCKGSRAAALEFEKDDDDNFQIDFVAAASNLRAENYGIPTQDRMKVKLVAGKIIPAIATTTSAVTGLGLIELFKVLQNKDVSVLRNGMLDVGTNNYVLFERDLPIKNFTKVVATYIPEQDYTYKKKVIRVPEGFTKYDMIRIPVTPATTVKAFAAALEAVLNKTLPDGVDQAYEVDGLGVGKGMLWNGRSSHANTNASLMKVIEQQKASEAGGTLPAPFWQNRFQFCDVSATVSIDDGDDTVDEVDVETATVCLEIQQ

[3] = target: AMP-activated protein kinase, AMPK (Homo sapiens) (UniProt P54646+O43741+P54619+Q9UGJ0+Q9Y478+Q13131+Q9UGI9); assay: AMP-dependent Kinase enzyme assay. An in vitro enzyme assay that detects ADP turnover that is directly proportional to AMPK activity. This uses naive AMPK that is activated during the assay with MK-8722; assay type: functional; details: 30 µM
[4] = target: Sialic acid-binding Ig-like lectin 9 (Homo sapiens) (UniProt Q9Y336); assay: Hs-Siglec9 ALPHAscreen SOP 20170721; details: 10 µM
Trypanosoma cruzi = assay: Trypanosoma cruzi phosphomannomutase and mannose-1-phosphate guanylyltransferase assay; assay type: functional; details: 10 µM
[5] = target: T2, Arginase-2, mitochondrial (Homo sapiens) (UniProt P78540); assay: in vitro enzyme assay to detect the production of urea directly proportional to the activity of Arginase II; assay type: functional; details: 33.3 µM; note: in the data most compounds retested in dose-response had high values
T2 sequence (whole entry): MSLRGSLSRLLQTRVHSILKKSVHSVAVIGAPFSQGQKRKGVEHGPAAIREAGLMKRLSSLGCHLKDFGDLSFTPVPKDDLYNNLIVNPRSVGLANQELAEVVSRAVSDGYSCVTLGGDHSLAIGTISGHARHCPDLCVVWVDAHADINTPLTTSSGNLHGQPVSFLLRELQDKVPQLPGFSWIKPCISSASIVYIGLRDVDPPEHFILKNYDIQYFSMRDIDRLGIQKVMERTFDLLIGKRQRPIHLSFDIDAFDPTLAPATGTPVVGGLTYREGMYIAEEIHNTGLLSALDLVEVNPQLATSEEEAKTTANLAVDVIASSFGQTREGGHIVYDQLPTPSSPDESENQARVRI

[6] = target: T3, Proteasome subunit beta (Trypanosoma cruzi) (UniProt O96673); assay: Trypanosoma cruzi proteasome chymotrypsin-like activity (TcProtChymo) assay.; note: in the data most compounds retested in dose-response had high values; assay type: functional; details: 9.37 µM
T3 sequence (whole entry): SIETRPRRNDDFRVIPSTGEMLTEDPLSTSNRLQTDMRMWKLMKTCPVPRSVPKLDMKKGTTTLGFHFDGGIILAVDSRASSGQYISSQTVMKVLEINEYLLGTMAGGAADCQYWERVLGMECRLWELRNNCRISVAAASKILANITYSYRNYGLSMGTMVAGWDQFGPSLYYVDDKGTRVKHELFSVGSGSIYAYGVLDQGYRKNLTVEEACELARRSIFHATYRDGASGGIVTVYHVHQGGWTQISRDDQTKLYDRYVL

Homo sapiens = species: Homo sapiens; assay: To identify inhibition of the IFN signalling (Jak-Stat) pathway via expression of an eGFP reporter gene under the control of an IFN-stimulated response element (ISRE) containing MxA promoter.; assay type: functional; details: 30 µM
[7] = target: T4, Tyrosyl-tRNA synthetase, putative (Trypanosoma cruzi (strain CL Brener)) (UniProt Q4DSP6); assay: Trypanosoma cruzi tyrosyl tRNA synthetase (TcYRS) _High Tyrosine SOP; assay type: functional; details: 30 µM; note: in the data most compounds retested in dose-response had high values
T4 sequence (whole entry): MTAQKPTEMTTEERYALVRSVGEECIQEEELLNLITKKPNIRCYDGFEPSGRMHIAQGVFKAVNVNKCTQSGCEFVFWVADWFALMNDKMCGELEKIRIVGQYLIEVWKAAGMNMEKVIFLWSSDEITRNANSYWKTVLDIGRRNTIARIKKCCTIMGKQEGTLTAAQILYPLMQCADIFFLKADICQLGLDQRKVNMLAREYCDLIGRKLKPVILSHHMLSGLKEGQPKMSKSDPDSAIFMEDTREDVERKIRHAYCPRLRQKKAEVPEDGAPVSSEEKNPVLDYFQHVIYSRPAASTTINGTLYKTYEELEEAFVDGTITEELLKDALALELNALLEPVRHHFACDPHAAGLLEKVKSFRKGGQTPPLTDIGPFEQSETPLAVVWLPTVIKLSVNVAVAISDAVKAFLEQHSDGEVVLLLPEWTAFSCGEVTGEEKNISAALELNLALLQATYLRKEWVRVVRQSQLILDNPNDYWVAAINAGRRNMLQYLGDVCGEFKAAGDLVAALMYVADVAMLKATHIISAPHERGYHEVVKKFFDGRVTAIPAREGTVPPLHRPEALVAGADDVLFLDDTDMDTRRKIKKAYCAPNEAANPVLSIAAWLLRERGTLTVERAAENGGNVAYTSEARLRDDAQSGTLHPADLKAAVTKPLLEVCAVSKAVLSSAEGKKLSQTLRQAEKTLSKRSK

[8] = target: T4, Tyrosyl-tRNA synthetase, putative (Trypanosoma cruzi (strain CL Brener)); assay: Trypanosoma cruzi tyrosyl tRNA synthetase (TcYRS) SOP; assay type: functional; details: 30 µM
[9] = target: Chromo domain-containing protein 1 (Saccharomyces cerevisiae (strain ATCC 204508 / S288c) (Baker's yeast)) (UniProt P32657); assay: ScCHD-1 Enzyme Inhibition Assay; assay type: functional; details: 30 µM; note: in the data most compounds retested in dose-response had high values
Sequence of Chromo domain-containing protein 1 (Saccharomyces cerevisiae (strain ATCC 204508 / S288c) (Baker's yeast)) (P32657 whole entry, the tested form may be a part): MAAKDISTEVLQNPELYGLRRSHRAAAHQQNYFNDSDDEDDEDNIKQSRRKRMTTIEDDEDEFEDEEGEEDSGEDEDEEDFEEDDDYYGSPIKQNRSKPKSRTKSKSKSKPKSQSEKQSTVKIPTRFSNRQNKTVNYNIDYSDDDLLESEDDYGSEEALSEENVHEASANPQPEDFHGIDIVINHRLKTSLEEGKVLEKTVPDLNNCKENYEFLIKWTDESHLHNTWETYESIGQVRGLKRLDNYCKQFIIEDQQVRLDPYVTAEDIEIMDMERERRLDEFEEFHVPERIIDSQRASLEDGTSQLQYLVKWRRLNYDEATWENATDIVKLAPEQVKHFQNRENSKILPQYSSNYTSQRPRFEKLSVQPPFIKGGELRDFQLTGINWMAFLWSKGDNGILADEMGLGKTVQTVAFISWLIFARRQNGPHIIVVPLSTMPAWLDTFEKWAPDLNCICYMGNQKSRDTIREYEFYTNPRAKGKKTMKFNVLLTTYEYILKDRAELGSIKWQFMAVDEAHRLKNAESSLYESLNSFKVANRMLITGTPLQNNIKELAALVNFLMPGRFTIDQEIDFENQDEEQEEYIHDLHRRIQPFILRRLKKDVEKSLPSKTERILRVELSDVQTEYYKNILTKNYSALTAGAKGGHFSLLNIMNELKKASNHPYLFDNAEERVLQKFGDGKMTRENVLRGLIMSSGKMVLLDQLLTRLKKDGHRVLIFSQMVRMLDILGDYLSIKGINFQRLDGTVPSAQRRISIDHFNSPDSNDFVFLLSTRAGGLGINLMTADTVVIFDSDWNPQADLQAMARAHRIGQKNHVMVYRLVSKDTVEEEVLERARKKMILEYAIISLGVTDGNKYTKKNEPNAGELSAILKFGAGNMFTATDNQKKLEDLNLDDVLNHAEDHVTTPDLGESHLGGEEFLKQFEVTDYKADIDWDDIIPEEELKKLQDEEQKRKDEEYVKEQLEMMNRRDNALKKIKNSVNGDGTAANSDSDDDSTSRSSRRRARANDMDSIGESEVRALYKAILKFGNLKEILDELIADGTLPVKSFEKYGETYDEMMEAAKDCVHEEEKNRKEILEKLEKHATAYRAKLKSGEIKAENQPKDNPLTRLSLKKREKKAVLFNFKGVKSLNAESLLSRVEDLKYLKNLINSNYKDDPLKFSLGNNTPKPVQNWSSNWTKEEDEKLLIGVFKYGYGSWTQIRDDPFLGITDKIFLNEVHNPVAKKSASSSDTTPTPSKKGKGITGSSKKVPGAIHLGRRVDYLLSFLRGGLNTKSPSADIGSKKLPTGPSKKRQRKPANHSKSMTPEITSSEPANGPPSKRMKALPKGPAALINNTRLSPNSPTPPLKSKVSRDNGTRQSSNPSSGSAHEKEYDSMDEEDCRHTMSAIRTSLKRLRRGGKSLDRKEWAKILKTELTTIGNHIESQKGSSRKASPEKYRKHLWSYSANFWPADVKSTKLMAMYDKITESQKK

Sequence of Sialic acid-binding Ig-like lectin 9 (Homo sapiens) (Q9Y336 whole entry): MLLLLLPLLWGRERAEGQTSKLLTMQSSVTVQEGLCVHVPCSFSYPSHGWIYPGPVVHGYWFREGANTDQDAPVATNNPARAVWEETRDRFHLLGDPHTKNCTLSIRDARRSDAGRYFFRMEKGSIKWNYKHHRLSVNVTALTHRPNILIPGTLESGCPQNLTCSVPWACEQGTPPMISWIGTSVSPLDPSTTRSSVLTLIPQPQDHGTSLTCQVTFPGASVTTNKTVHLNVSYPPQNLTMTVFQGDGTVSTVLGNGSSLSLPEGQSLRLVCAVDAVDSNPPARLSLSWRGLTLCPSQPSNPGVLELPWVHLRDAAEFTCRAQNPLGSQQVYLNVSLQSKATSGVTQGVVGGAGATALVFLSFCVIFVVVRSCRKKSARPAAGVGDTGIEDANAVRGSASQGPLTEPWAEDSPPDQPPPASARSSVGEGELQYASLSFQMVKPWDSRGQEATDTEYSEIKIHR
Sequence of Protein translocase subunit SecA (Escherichia coli (strain K12)) (P10408 whole entry): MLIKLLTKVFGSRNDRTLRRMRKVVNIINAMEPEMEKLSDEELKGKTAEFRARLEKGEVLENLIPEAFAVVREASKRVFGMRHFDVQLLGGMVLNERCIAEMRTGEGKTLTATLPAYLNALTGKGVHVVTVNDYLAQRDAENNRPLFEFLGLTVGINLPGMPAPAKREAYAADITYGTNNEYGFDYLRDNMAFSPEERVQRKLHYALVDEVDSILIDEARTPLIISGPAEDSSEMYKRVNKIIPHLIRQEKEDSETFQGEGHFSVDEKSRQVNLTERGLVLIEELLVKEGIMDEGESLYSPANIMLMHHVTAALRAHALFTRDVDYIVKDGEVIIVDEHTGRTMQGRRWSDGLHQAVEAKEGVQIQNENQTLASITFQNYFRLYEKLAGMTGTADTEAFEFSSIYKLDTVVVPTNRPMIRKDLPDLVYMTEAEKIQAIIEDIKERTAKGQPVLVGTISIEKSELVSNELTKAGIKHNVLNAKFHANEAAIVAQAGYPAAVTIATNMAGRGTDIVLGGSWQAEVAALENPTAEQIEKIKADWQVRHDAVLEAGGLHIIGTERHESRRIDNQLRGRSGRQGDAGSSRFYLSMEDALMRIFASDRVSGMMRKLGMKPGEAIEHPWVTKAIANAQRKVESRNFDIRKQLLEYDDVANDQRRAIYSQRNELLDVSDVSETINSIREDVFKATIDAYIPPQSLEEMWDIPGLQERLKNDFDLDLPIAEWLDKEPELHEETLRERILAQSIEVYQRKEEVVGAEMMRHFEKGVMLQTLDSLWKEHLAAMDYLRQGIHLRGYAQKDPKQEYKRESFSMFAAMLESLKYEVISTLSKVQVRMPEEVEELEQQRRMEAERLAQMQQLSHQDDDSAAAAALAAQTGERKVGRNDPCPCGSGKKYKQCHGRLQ

| SMILES | Percent Effect [1] | Percent Effect [2] | Percent Effect [3] | Percent Effect [4] | Percent Effect (Trypanosoma cruzi) | Percent Effect [5] | Percent Effect [6] | Percent Effect (Homo sapiens) | Percent Effect [7] | Percent Effect [8] | Percent Effect [9] |
| --- | --- | --- | --- | --- | --- | --- | --- | --- | --- | --- | --- |
| CC(C)(C)n1cc(C(=O)N2CCN(Cc3ccccc3F)CC2)cn1 | -2.41% | 13.2% | -1.01% | 8.67% | 4.89% | 0.383% | 22.4% | 10.5% | 6.37% | 21.9% | -11.6% |
| CCN1CCN(C2CCN(Cc3noc(C)n3)CC2)C1=O | -5.08% | 25.3% | -3.66% | -5.18% | 1.98% | 0.38% | 5.16% | -0.161% | 7.39% | 21.5% | -6.23% |
| CCc1noc(C)c1C(=O)N1CCCC1c1c(C)nn(C)c1OC (stereo unspecified) | -2.91% | -2.53% | 2.09% | 2.98% | 2.36% | -3.42% | -3.03% | -17.3% | 1.48% | 1.27% | 0.826% |
| CC(C)(C)C(=O)NCCC(=O)NS(=O)(=O)c1ccc2c(c1)OCCO2 | -4.61% | 5.48% | 0.75% | 8.35% | 7.64% | -0.909% | 7.1% | -22.6% | 5.38% | 10% | -1.32% |
| Cc1ccc(CNC2CCN(CCc3ccncc3)CC2)s1 | -6.73% | -5.41% | -1.83% | 2.51% | -1.76% | 5.42% | 7.86% | 1.37% | 7.92% | 8.54% | -4.89% |
| Cc1cc(CN2CCN(CC(O)C(C)(C)C)CC2)no1 (stereo unspecified) | 0.683% | 15.2% | -2.9% | 10.4% | 4.63% | 1.52% | 4.83% | 14.7% | 5.42% | 16.5% | -5.62% |
| Cc1ccc(C(=O)NCCCNS(C)(=O)=O)c(=O)[nH]1 | -3.74% | 16.2% | -2.72% | 4.72% | 2.54% | 5% | 22.4% | -1.74% | 10.9% | 18.3% | -7.91% |
| Cc1nnc(C(C)N2CCN(Cc3ccc(C#N)cc3)CC2)o1 (stereo unspecified) | -3.48% | 8.11% | -6.14% | 9.9% | -8.77% | 27.7% | -5.22% | 5.6% | 0.493% | 3.7% | 0.608% |
| COc1cccc(-n2c(C)cc(C(=O)O)c2C)c1 | -4.92% | 20.2% | -3.83% | -8.51% | -6.52% | 2.28% | 10.7% | 31.6% | -0.493% | 3.8% | -2.26% |
| COc1c(CNCc2cccc(CS(C)(=O)=O)c2)c(C)nn1C | -1.32% | 13.5% | -7.47% | -4.4% | -6.13% | 1.2% | 4.68% | 4.32% | -0.493% | 11.1% | -6.98% |
| Fc1cccc(-n2ccc(CN3CCCCC3Cn3cncn3)n2)c1 (stereo unspecified) | -3.79% | -7.59% | 0.842% | 2.62% | -2.74% | -1.14% | -2.21% | 17% | -2.46% | -8.86% | 2.75% |
